The values below come from PubChem BioAssay.

A short description of this assay: inhibitors of PAF-induced NFkB signaling in CF airway cells, dose response, cell-based, uHTS hits, panel, cytotoxicity readout (AID 624344). The following applies: CF bronchial epithelial cells, PAF-induced NFkB reporter inhibition, with PAF, run 1; at 79 µM (top of the series).
One may read the inhibition as the change of the read-out against control, counted positive when it falls. `C=C1C(=O)OC2CC3(C)OC3CCC(C)=CC(OC(C)=O)C12` (stereo unspecified): the inhibition came to 93.9%. Consider `O=c1[nH]c2ccccc2n1C1CCN(C(c2cc3ccccc3o2)c2nnnn2-c2ccc3c(c2)OCCO3)CC1` (stereo unspecified), for which the inhibition came out at 103%. To `COc1ccc2c(c1)[nH]c1c(C)nccc12` belongs 113%. In the case of `NC(=Nc1ccccc1)NN=Cc1c[nH]c2ccccc12`, the inhibition is 94.3%. To `C=CC[C@@H](CC/C=C/C=C/CC/C=C\[C@@H]1CSC([C@@H]2C[C@@H]2C)=N1)OC` belongs 91.9%; to `O=c1[nH]c2ccccc2n1C1CCN(C(c2cccc3ccccc23)c2nnnn2Cc2ccccc2)CC1` (stereo unspecified), 103%; to `C[C@H]1CCCC(=O)CCC/C=C/c2cc(O)cc(O)c2C(=O)O1`, 102%. In the case of `C=C1C(C)C2C(Cc3ccccc3)NC(=O)C23OC(=O)/C=C/C(O)CCCC(C)C/C=C/C3C1O` (stereo unspecified), the inhibition is 104%.

For the compound `COc1ccc(-n2nnnc2C(CCSC)N2CCC(n3c(=O)[nH]c4ccccc43)CC2)cc1` (stereo unspecified), the inhibition stood at 97.9%. To `COc1cc(C2c3cc4c(cc3CC3COC(=O)C32)OCO4)cc(OC)c1O` (stereo unspecified) belongs -31.2%; to `C[C@H]1C[C@@H](C)C(=O)[C@@H]([C@H](O)CC2CC(=O)NC(=O)C2)C1`, 107%; to `COc1ccc(Oc2cc(NC(=O)c3nn(C)cc3[N+](=O)[O-])cc([N+](=O)[O-])c2)cc1`, 113%. To `CC(=O)c1c(C)n(C2CCCCC2)c2ccc(O)cc12` belongs 95.6%.

As to `COc1ccc(C[C@H]2NC[C@H](O)[C@H]2OC(C)=O)cc1`, the inhibition was 114%. To `COc1ccc(-n2nnnc2C(c2cccs2)N2CCC(n3c(=O)[nH]c4ccccc43)CC2)cc1` (stereo unspecified) belongs 102%; to `COc1cc(C2c3cc4c(c(O)c3CC3COC(=O)C32)OCO4)cc(OC)c1OC` (stereo unspecified), 110%.
